Records with an inconclusive call do not appear. Entries that show only a call come without a potency. Calls of active or inactive are those of the source. Calls follow the shape of the dose curve; as a rule, active = well fitted activation curve with a large enough effect in the repeat runs; inconclusive = weak or mixed curves; inactive = flat fitted curve, though single readings scatter.
Potency is read from the fitted curve at half-maximal effect.

The experiment can be described thus: A CellTox Green Cytotoxicity Assay to monitor cytotoxicity in HEK293 cells - 24 hour (AID 1224875). Also: nearly all actives have a fitted effect of over 45% in size. The conditions noted are these: CellTox Green fluorescence; series mostly up to 76.8 µM. The text has this:
National Center for Advancing Translational Sciences [NCATS]
NIH Chemical Genomics Center [NCGC]
U.S. Environmental Protection Agency [EPA]
National Institutes of Environmental Health Sciences [NIEHS]
National Toxicology Program [NTP]
Cell-based models are critical for drug discovery. Determining the natural cytotoxic effects resulting from test compounds is an essential research activity. A CellTox Green Cytotoxicity Assay to monitor cytotoxicity in real time of continues cell culture during 40 hours of the compound treatment was used to screen Tox21 10K library compounds in Hek293 cells. CellTox Green Cytotoxicity Assay is a nonlytic, homogeneous, biofluorescent method to measure cytotoxicity in cell culture after experimental manipulation. The assay system uses a proprietary asymmetric cyanine dye that is excluded from viable cells but preferentially stains the dead cell's DNA. […] Viable cells produce no appreciable increases in fluorescence. Therefore, the fluorescence signal produced by the binding interaction with dead cell DNA is proportional to cytotoxicity.
The mixture of Hek293 cell suspension and reagents were dispensed at 600cells/6 ul/well in 1536-well tissue culture treated black solid bottom plates using a Multidrop dispenser. After the assay plates were incubated at a 37 C/5% CO2 incubator for 5 hours, 23 nL of compounds dissolved in DMSO, positive and negative controls was transferred to the assay plate by a pintool work station. The plates were incubated at 37 C for 40 hours. The fluorescence intensity were measured at 0h, 8h, 16h, 24h, 32h and 40h time points using ViewLux plate reader during compound treatment.
Turning to `O=c1[nH][nH]c(=O)c2cc([N+](=O)[O-])ccc12`, the Potency result is “inactive”.

Regarding `CC12CC3CC(C)(C1)CC(N)(C3)C2`, the Potency result is “inactive”.

For the molecule `CC(=O)c1ccc[nH]1`, the Potency entry was “inactive”.

On to `O=CNNC=O`, for which the Potency result is “inactive”.

As to `Cc1ccc2nc(N)[nH]c(=O)c2c1Sc1ccncc1`, the Potency entry is “inactive”.

Regarding `CC(C)(C)CCCCCCOC(=O)c1ccccc1C(=O)OCCCCCCC(C)(C)C`, the Potency entry is “inactive”.

In the case of `Cc1cc([N+](=O)[O-])ccc1N`, the Potency result is “inactive”.

For `CS(=O)(=O)c1ccc([C@@H](C[C@H]2CCC(=O)C2)C(=O)Nc2cnccn2)cc1Cl`, the Potency result is “inactive”.

As for `CCN(CC)C(=O)N1CCN(C)CC1`, the Potency result was “inactive”.

For the molecule `C[C@@H]1C[C@H]2[C@@H]3CCC4=CC(=O)C=C[C@]4(C)[C@@]3(F)[C@@H](O)C[C@]2(C)[C@@]1(O)C(=O)COP(=O)(O)O`, the Potency result was “inactive”.

For `O=C(O)CNC(=O)c1ccccc1I`, the Potency result is “inactive”.

Take `COc1cc(NS(=O)(=O)c2ccc(N)cc2)nc(C)n1`: the Potency result was “inactive”.

On to `O[C@@H](CNC[C@H](O)[C@H]1CCc2cc(F)ccc2O1)[C@@H]1CCc2cc(F)ccc2O1`, for which the Potency was 26.8 µM (active).

With `COC(=O)c1sccc1S(N)(=O)=O`, the Potency entry was “inactive”.

For the molecule `CC(O)Cn1cnc2c1c(=O)n(C)c(=O)n2C` (stereo not given), the Potency result is “inactive”.

As for `COc1cc(OC)c2ccc(=O)oc2c1`, the Potency entry is “inactive”.

In the case of `CNC1CCCN(c2c(F)cc3c(=O)c(C(=O)O)cn(C4CC4)c3c2OC)C1` (stereo not given), the Potency entry was “inactive”.

As to `Cc1c(C2(c3cc(Br)c(O)c(Br)c3C)OS(=O)(=O)c3ccccc32)cc(Br)c(O)c1Br`, the Potency result is “inactive”.

On to `COc1ccc(N)c([N+](=O)[O-])c1`, for which the Potency entry is “inactive”.

As for `CC(C)(C)C(O)/C=C/c1ccc2c(c1)OCO2` (stereo not given), the Potency entry was “inactive”.

On to `CC(=O)OC(C)C[N+](C)(C)C` (stereo not given), for which the Potency result was “inactive”.

In the case of `CC[C@H]1OC(=O)[C@H](C)[C@@H](O[C@H]2C[C@@](C)(OC)[C@@H](O)[C@H](C)O2)[C@H](C)[C@@H](O[C@@H]2O[C@H](C)C[C@H](N(C)C)[C@H]2O)[C@](C)(O)C[C@@H](C)/C(=N\OCOCCOC)[C@H](C)[C@@H](O)[C@]1(C)O`, the Potency result is “inactive”.

On to `O=C(NC(Cc1cc(=O)[nH]c2ccccc12)C(=O)O)c1ccc(Cl)cc1` (stereo not given), for which the Potency entry is “inactive”.

Take `Cc1ccc(N(CC2=NCCN2)c2cccc(O)c2)cc1`: the Potency entry is “inactive”.

With `CCCCCCC(O)CCCCCCCCCCC(=O)OC` (stereo not given), the Potency entry was “inactive”.

On to `COC1CCC=CO1` (stereo not given), for which the Potency entry is “inactive”.

In the case of `Cc1ccc(N(CCO)CCO)cc1`, the Potency entry is “inactive”.

Take `O=C(O)CN1C(=O)c2cccc3cccc(c23)C1=O`: the Potency result was “inactive”.

In the case of `CC1CCCC(=O)C1=O` (stereo not given), the Potency entry is “inactive”.

Regarding `CCOC(=O)c1ccc(NC(=O)CN2CCCCC2)cc1`, the Potency entry is “inactive”.

As for `O=C1[C@@H]2[C@H]3CC[C@H](C3)[C@@H]2C(=O)N1CCCCN1CCN(c2ncccn2)CC1`, the Potency entry is “inactive”.

Consider `Cc1ccc2c(c1)CCCN2`, for which the Potency result was “inactive”.

Consider `CC(C)CC(O)CC(C)C`, for which the Potency entry is “inactive”.

Consider `CCCCCCCCCCCCCCN(C)C`, for which the activity change was -31.5% [at 15.8 µM, stronger effect = higher value] (inactive).

For the molecule `CCCCCCCCCCCC(=O)OCC(O)CO` (stereo not given), the Potency result is “inactive”.

With `COc1ccc(/C=C/C(=O)c2ccc(OC)cc2OC)cc1`, the Potency result is “inactive”.

As to `Cc1ccc(NC(=O)N(C)C)cc1NC(=O)N(C)C`, the Potency result was “inactive”.

For the molecule `CCN(CC)CCNC(=O)c1cc(Cl)c(N)cc1OC`, the Potency entry was “inactive”.

For `CC(C)c1ccc(C(=O)N=C(N)N)cc1S(C)(=O)=O`, the Potency result was “inactive”.

On to `CC(C)c1ccc(C#N)cc1`, for which the Potency result was “inactive”.
